Results from ChEMBL document CHEMBL3988442, “University of Dundee, Small-Polar-MMV Screening Library” (2021).
For some assays here: Potency and affinity values are given separately.

What was measured:
Parameters in all cases: scale not given: direction of the effect not stated beside the values
[1] = biological target: Protein translocase subunit SecA (Escherichia coli (strain K12)) (UniProt P10408); assay: Assay to Identify E. coli SecA ATPase Inhibitors; assay type: functional; conditions: 30 µM
Protein translocase subunit SecA (Escherichia coli (strain K12)), sequence (P10408 whole entry): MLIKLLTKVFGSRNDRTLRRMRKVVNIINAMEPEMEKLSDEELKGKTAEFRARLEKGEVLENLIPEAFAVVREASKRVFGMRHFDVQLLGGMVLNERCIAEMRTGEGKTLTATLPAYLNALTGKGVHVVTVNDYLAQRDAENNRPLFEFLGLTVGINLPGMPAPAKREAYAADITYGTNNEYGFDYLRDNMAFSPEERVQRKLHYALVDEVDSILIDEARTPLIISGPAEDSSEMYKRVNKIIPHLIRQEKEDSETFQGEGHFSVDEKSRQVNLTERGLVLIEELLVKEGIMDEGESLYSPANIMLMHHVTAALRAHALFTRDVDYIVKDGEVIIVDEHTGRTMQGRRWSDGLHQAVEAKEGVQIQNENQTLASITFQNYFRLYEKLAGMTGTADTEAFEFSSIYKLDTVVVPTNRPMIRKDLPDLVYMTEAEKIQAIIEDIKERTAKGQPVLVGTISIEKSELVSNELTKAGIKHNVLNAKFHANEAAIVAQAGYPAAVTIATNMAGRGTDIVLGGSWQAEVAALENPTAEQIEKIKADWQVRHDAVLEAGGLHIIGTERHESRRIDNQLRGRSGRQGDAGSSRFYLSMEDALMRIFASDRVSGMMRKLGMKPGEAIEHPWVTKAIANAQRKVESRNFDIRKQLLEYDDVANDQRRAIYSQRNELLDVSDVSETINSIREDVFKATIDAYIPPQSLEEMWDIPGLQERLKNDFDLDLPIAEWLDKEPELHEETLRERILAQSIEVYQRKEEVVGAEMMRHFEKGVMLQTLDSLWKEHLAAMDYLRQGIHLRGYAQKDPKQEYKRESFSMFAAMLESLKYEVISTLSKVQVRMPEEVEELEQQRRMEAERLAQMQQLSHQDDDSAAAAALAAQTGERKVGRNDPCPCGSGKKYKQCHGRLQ

[2] = biological target: T1, Ubiquitin-activating enzyme e1, putative (Leishmania donovani (strain BPK282A1)) (UniProt E9BSI1); assay: Leishmania donovani Ubiquitin Activating Enzyme (LdE1); assay type: functional; conditions: 30 µM
T1 sequence (whole entry): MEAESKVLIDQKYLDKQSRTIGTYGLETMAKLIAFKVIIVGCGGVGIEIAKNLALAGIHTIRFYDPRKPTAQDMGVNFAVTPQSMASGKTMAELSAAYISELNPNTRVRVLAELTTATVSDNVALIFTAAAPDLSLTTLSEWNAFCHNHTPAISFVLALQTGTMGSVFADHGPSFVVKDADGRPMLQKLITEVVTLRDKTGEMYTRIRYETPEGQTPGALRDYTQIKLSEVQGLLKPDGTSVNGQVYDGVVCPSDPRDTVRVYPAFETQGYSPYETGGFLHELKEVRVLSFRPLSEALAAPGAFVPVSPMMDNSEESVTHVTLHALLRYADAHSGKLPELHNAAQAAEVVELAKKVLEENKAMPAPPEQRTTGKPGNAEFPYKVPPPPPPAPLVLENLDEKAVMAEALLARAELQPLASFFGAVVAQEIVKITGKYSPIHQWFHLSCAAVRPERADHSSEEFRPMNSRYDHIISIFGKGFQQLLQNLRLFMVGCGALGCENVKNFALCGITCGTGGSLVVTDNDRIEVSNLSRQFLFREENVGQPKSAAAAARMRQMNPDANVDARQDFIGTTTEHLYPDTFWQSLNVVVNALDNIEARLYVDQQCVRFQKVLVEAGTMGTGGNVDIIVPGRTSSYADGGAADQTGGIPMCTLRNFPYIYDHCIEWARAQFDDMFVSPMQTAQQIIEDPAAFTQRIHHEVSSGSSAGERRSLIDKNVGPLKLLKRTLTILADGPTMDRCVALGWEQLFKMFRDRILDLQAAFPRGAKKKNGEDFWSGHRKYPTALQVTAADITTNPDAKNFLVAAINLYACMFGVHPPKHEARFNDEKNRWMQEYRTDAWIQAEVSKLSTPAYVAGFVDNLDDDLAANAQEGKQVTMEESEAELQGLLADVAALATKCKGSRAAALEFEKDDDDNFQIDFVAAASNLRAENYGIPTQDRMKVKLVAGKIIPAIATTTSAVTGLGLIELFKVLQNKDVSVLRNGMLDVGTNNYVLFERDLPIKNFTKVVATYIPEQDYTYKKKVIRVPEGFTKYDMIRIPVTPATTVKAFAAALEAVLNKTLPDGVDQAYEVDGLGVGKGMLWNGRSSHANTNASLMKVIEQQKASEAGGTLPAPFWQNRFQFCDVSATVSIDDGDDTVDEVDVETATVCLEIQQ

[3] = biological target: AMP-activated protein kinase, AMPK (Homo sapiens) (UniProt P54646+O43741+P54619+Q9UGJ0+Q9Y478+Q13131+Q9UGI9); assay: AMP-dependent Kinase enzyme assay. An in vitro enzyme assay that detects ADP turnover that is directly proportional to AMPK activity. This uses naive AMPK that is activated during the assay with MK-8722; assay type: functional; conditions: 30 µM
[4] = biological target: Sialic acid-binding Ig-like lectin 9 (Homo sapiens) (UniProt Q9Y336); assay: Hs-Siglec9 ALPHAscreen SOP 20170721; conditions: 10 µM
Sialic acid-binding Ig-like lectin 9 (Homo sapiens), sequence (Q9Y336 whole entry): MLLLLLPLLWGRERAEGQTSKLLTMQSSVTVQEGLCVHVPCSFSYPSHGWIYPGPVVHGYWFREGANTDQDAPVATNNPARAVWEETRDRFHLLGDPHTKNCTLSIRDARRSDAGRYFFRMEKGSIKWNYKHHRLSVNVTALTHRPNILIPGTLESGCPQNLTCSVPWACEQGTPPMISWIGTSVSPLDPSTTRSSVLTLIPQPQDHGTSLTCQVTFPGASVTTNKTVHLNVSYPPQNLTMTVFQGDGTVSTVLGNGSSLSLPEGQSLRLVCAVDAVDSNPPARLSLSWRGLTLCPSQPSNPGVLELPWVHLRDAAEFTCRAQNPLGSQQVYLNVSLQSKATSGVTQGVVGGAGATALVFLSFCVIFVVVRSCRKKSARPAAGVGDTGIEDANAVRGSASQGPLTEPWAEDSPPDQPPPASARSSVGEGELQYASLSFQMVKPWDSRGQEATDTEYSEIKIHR

[5] = system: Trypanosoma cruzi; assay: Trypanosoma cruzi phosphomannomutase and mannose-1-phosphate guanylyltransferase assay; assay type: functional; conditions: 10 µM
[6] = biological target: T2, Arginase-2, mitochondrial (Homo sapiens) (UniProt P78540); assay: in vitro enzyme assay to detect the production of urea directly proportional to the activity of Arginase II; assay type: functional; conditions: 33.3 µM; also: in the data most compounds retested in dose-response had high values
T2 sequence (whole entry): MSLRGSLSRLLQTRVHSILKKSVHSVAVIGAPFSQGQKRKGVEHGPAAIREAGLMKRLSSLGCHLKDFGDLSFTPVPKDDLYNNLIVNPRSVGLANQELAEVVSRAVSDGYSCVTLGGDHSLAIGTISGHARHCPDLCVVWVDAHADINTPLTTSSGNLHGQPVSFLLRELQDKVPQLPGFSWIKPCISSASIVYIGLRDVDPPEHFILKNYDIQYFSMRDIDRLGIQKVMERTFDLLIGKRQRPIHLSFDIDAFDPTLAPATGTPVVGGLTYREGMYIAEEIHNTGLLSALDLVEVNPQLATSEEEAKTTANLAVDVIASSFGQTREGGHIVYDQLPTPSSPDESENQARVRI

[7] = biological target: T3, Proteasome subunit beta (Trypanosoma cruzi) (UniProt O96673); assay: Trypanosoma cruzi proteasome chymotrypsin-like activity (TcProtChymo) assay.; also: in the data most compounds retested in dose-response had high values; assay type: functional; conditions: 9.37 µM
T3 sequence (whole entry): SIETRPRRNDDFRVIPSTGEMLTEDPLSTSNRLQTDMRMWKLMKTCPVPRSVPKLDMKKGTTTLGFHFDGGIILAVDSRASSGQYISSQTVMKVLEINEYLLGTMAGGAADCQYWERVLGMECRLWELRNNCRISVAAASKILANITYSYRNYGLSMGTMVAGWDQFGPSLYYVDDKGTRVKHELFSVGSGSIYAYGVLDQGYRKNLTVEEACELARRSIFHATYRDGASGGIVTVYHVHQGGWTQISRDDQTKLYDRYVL

[8] = organism: Homo sapiens; assay: To identify inhibition of the IFN signalling (Jak-Stat) pathway via expression of an eGFP reporter gene under the control of an IFN-stimulated response element (ISRE) containing MxA promoter.; assay type: functional; conditions: 30 µM
[9] = biological target: T4, Tyrosyl-tRNA synthetase, putative (Trypanosoma cruzi (strain CL Brener)) (UniProt Q4DSP6); assay: Trypanosoma cruzi tyrosyl tRNA synthetase (TcYRS) _High Tyrosine SOP; assay type: functional; conditions: 30 µM; also: in the data most compounds retested in dose-response had high values
T4 sequence (whole entry): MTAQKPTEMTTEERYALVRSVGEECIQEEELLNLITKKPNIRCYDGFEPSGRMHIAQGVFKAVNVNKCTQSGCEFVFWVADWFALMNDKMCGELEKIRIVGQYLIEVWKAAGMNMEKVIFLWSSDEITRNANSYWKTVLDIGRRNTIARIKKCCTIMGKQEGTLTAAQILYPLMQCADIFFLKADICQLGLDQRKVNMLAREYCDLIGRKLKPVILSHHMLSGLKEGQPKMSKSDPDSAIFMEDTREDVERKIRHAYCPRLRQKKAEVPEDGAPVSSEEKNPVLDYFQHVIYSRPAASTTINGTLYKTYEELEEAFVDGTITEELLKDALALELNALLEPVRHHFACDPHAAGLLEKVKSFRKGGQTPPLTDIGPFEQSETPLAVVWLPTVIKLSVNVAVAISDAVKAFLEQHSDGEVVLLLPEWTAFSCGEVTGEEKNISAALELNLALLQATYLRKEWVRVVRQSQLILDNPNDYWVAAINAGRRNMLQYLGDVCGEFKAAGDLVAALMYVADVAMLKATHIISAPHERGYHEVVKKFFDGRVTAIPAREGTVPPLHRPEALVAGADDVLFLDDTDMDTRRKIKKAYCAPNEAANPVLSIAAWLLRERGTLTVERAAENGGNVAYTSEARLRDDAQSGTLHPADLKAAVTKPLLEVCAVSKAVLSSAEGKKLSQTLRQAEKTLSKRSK

[10] = biological target: T4, Tyrosyl-tRNA synthetase, putative (Trypanosoma cruzi (strain CL Brener)); assay: Trypanosoma cruzi tyrosyl tRNA synthetase (TcYRS) SOP; assay type: functional; conditions: 30 µM
[11] = biological target: Chromo domain-containing protein 1 (Saccharomyces cerevisiae (strain ATCC 204508 / S288c) (Baker's yeast)) (UniProt P32657); assay: ScCHD-1 Enzyme Inhibition Assay; assay type: functional; conditions: 30 µM; also: in the data most compounds retested in dose-response had high values
Chromo domain-containing protein 1 (Saccharomyces cerevisiae (strain ATCC 204508 / S288c) (Baker's yeast)), sequence (P32657 whole entry, the tested form may be a part): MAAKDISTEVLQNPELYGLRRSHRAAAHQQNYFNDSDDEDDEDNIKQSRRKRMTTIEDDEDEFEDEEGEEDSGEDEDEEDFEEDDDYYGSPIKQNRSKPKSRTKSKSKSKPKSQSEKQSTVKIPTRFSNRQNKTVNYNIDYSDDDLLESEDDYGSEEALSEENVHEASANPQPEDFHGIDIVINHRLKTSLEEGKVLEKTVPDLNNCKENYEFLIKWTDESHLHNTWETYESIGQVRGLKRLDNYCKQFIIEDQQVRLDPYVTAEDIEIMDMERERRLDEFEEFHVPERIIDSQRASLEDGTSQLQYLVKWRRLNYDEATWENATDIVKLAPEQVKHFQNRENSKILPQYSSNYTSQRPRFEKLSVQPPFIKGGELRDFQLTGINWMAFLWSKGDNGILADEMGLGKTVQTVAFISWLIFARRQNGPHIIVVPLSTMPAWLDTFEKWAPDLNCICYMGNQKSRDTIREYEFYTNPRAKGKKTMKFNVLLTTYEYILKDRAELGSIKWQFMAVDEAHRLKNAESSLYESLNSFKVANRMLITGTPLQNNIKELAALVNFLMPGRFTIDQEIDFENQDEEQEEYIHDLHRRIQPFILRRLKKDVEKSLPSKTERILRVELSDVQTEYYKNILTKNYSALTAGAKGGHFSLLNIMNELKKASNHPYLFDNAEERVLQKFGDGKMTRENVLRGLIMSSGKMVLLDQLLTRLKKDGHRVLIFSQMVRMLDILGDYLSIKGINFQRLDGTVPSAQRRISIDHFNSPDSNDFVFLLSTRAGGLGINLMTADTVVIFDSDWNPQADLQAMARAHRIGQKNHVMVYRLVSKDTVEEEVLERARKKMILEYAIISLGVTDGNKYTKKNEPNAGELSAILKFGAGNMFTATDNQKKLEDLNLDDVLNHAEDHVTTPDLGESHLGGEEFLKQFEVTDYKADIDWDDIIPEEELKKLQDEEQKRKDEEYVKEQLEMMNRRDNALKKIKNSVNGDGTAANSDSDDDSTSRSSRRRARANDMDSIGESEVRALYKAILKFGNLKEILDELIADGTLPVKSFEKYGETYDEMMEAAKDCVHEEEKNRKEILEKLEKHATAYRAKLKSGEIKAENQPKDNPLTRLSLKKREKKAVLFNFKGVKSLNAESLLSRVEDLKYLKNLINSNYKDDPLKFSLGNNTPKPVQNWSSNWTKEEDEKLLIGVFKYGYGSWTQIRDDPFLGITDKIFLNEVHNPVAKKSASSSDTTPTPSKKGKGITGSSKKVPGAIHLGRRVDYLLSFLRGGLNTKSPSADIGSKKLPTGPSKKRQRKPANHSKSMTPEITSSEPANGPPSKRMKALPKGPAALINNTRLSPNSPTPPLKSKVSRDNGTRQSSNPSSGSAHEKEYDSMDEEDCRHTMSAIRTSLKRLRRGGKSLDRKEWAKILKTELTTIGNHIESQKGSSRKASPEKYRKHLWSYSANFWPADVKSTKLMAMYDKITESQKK

Compound | Percent Effect [1] [%] | Percent Effect [2] [%] | Percent Effect [3] [%] | Percent Effect [4] [%] | Percent Effect [5] [%] | Percent Effect [6] [%] | Percent Effect [7] [%] | Percent Effect [8] [%] | Percent Effect [9] [%] | Percent Effect [10] [%] | Percent Effect [11] [%]
Cc1cnn(CC2CCCCN2Cc2nc(-c3ccoc3)no2)c1 (configuration not stated) | -1.89 | 16.2 | -6.06 | 4.87 | 5.19 | -5.61 | 7.75 | 21.5 | 8.37 | 23.5 | -6.74
CCN1CCC(CNCc2cc(OC)ccc2OC)C1 (configuration not stated) | -3.32 | 0 | -0.832 | -3.34 | -5.66 | 0.417 | 6.17 | 0.331 | 0.99 | 1.22 | -0.855
CC(Oc1ccccc1C(F)(F)F)C(=O)NCCC(=O)N(C)C (configuration not stated) | -4.14 | 8.11 | -2.52 | 6.01 | 2.93 | 26.2 | 3.47 | -11.3 | 4.95 | 13.4 | -4
COc1cc(CN2CCN(c3cccc(OC)c3)C(=O)C2)cc(OC)c1 | -1.99 | 1.39 | -1.82 | -5.46 | -5.34 | -4.42 | 10.9 | -15.2 | 2.1 | 2.56 | -2.05
CC(=O)c1cc(CC(=O)NCc2ccc(F)cc2)cs1 | -2.72 | 0 | 1.92 | 3.19 | 1.93 | -1.43 | 1.72 | -0.802 | 4.76 | 9.76 | -0.261
CC(C(=O)Nc1ccc(N2CCCC2)nc1)n1cncn1 (configuration not stated) | -5.02 | 10.8 | -32.5 | 18.1 | 4.62 | -9.62 | 14.2 | 19.2 | 7.39 | 18.5 | -10.4
Cc1nn(C)c(Cl)c1C1CCCN1CCc1ccccn1 (configuration not stated) | 3.64 | -3.8 | 12.3 | 1.51 | -1.74 | 7.53 | 5.83 | 4.77 | -1.04 | 2.53 | -11.7
N#Cc1ncn(CC(=O)Nc2cc(Cl)ccc2F)n1 | -7.02 | 13.7 | 6.62 | 0.779 | 1.59 | -4.79 | 1.8 | -12.8 | 3.12 | 6.17 | 1.6
CCS(=O)(=O)N1CCC(c2nnc(Cn3cccn3)n2C2CC2)CC1 | -4.32 | 1.39 | -35.4 | -1 | 2.23 | 3.97 | 2.1 | -11.4 | 2.1 | 7.69 | -2.3
Cn1cc(N2CCC(NC(=O)c3c(F)cccc3F)C2=O)cn1 (configuration not stated) | -7.01 | -2.7 | 0.96 | -8.23 | -1.66 | -0.744 | 0.258 | -14.2 | 0 | 1.24 | 0.00639
O=C(NCc1ccccn1)NC1CCOc2ccccc21 (configuration not stated) | -4.23 | 24.3 | -0.78 | 9.97 | 9.19 | 1.29 | 9.52 | 12 | 9.9 | 28.1 | -5.33
CCNC(=O)c1nc2c(s1)CCCN2S(C)(=O)=O | -5.43 | 24 | -3.85 | -4.95 | 0.772 | -56.8 | 5.81 | 22.1 | -6.25 | 15 | -18.4
Cn1cc(CN2CCCC3(CCN(c4nncs4)C3)C2)cn1 (configuration not stated) | -9.67 | 2.7 | 2.26 | -4.09 | -2.83 | -1.24 | 1.97 | -4.18 | 1.07 | 6.17 | -0.679
COc1ccc(Br)c(C(=O)NCC2CCN(S(=O)(=O)C3CC3)CC2)c1 | -4.34 | 19.2 | -7.39 | 14 | 6.07 | -3.18 | 19.5 | 20.3 | 4.3 | 17.5 | -9.38
CCn1cnnc1CNC(=O)NC(C)C(C)C (configuration not stated) | -4.76 | 13 | 3.19 | 7.03 | -4.68 | 0 | 12.5 | 22.8 | 2.91 | 7.32 | -1.46
O=C1N(CCCc2ccccc2)CCCC1(O)CNCc1ccccc1 (configuration not stated) | -3.24 | 2.7 | -10.2 | 31.6 | 4.4 | -0.248 | 8.5 | -7.46 | 8.6 | 18.5 | -3.9
CC(C)n1c(=O)nc2n1C(=O)N(c1ccccc1)C2 | -3.47 | 18.4 | -0.93 | -3.33 | 0.682 | -4.73 | 14.7 | -2.62 | 6.38 | 18.2 | -9.74
Cc1ccn(-c2ccc(C(=O)N3CCCC(C(N)=O)C3)cc2)n1 (configuration not stated) | -6.07 | 10.1 | -10.5 | 3.7 | -5 | -1.9 | 5.16 | 28.1 | 0.493 | 8.86 | -4.17
COc1ccc(C(=O)N2CCCC2c2ccco2)cc1OC (configuration not stated) | 2.38 | 2.6 | -1.48 | -11.9 | -4.24 | -1.94 | 14.8 | 9.23 | 3.17 | 8.97 | -10.7
CS(=O)(=O)N1CCOCC2(CCN(C(=O)c3cccnc3)CC2)C1 | 0.0699 | 2.74 | 2.01 | -0.0941 | 2.78 | 4.79 | 9.33 | -18.8 | 0 | 3.7 | -3.11
Cc1cc(C(=O)N2C[C@@H]3[C@@H](C2)OCC(=O)N3CC2CC2)no1 | -1.71 | -31.2 | 5.62 | 6.36 | -6.98 | -16.6 | 4.49 | 6.95 | -54.8 | -90.1 | 0.00283
CC(CNC(=O)Nc1cn[nH]c1)N1CCOCC1 (configuration not stated) | -0.592 | 13 | 1.69 | -6.2 | -3.04 | 6.53 | 15.9 | 25 | 7.62 | 18.8 | -18.5
